DT40 TDP1 CPT: growth inhibition of DT40 Tdp1-/-;hTDP1 cells with camptothecin (screen for TDP1 inhibitors); chicken DT40 Tdp1-/-;hTDP1 cells + 20 nM CPT, ATP luminescence, 48 h; Potency, µM (highest dose often 46.2 µM), without a hit: at the top dose activity change, negative = growth inhibition, actives largely listed as inhibitors; actives 12% (n = 420,000); AID 686979; note: potency is the fitted concentration of half-maximal effect; nearly all actives have a fitted effect of over 55% in size
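Chicken DT40 Tdp1-/- cells complemented with human TDP1, 400 cells/well, exposed to compounds plus 20 nM camptothecin for at least 48 h at 37 C; viability read as ATP content by CellTiter-Glo luminescence.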
TDP1 cell noCPT: qHTS for Inhibitors of human tyrosyl-DNA phosphodiesterase 1 (TDP1): qHTS in cells in absence of CPT; actives 15% (n = 420,000); AID 686978, 2013; Potency, µM (highest dose often 46.2 µM), for the others: at the highest dose activity change, negative = growth inhibition, most hits filed as inhibitors; DT40 Tdp1-/- hTDP1 cells, no CPT, ATP luminescence, 48 h; note: potency is the fitted concentration of half-maximal effect; nearly all actives have a fitted effect of over 55% in size
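DT40 Tdp1-/-;hTDP1 cells, no CPT (DMSO vehicle only), 400 cells/well; compounds pin-transferred; ≥48 hr, 37 °C; CellTiter-Glo 30 min RT dark, luminescence read.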
RORg inh: ROR gamma (mouse) transcription inhibition; Drosophila S2 Gal4-RORgamma UAS-luciferase reporter, 20 h; Potency, µM (highest dose often 53.6 µM), without a hit: top-dose activity change, negative = inhibition, hits mostly inhibitors; actives 5.4% (n = 310,000); P51450; note: potency is the fitted concentration of half-maximal effect; nearly all actives have a fitted effect of over 60% in size
Target sequence (P51450 whole entry, looked up, the tested form may be a part): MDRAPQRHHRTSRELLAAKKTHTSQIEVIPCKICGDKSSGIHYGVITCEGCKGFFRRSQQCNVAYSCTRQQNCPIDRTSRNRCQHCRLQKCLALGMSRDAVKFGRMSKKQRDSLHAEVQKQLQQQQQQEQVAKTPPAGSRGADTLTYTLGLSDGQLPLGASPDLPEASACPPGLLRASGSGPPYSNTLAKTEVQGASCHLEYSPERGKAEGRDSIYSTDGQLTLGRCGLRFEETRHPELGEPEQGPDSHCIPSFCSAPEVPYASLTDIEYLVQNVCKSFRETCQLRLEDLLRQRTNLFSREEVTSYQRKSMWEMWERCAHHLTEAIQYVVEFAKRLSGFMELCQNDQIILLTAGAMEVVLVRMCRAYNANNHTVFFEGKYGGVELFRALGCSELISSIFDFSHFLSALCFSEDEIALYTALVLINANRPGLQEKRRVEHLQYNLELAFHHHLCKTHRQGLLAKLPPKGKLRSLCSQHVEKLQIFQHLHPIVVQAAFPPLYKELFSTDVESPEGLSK
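Drosophila Schneider cells stably carrying a metallothionein-driven Gal4 DBD–ROR gamma fusion and a UAS-Photinus luciferase reporter were exposed to compound for 1 hr, then induced with copper sulfate (700 uM final) for 20 hr at ambient temperature before luminescence reading.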
LDHA inh: inhibitors of human lactate dehydrogenase A. purified LDHA, NADH/diaphorase-resazurin fluorescence; stronger effect = lower value. activity change, % (values are at about 110 or 230 µM). actives 0.15% (n = 480,000); in the data active = activity change below about -30%; inconclusive = mostly about -25% to -30%;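 note: plate controls were DMSO wells for no effect and wells without enzyme for full effect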
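Remaining NADH was detected by diaphorase (0.133 mg/mL) converting 37 µM resazurin to fluorescent resorufin, read at 0 and 20 minutes. The preceding 5-minute room-temperature reaction used 2 nM LDHA, 0.2 mM sodium pyruvate and 0.06 mM NADH at pH 7.4.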
VP16 counter: inhibits Gal4-VP16 luciferase reporter, ROR gamma counter-screen. actives 3.5% (n = 310,000). Drosophila S2 Gal4-VP16 UAS-luciferase, luminescence, 20 h. AID 2546. Potency, µM (highest dose often 53.6 µM), for the others: at the top dose activity, negative = inhibition, actives largely listed as inhibitors;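 note: Gal4-VP16 expression switched on by copper sulfate through the metallothionein promoter; potency is the fitted concentration of half-maximal effect; nearly all actives have a fitted effect of over 50% in size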
IL1B secr inh: inflammasome signaling inhibition, IL-1 beta readout; AID 743279; activity change, % at 57.5 µM; THP-1 LPS/ATP IL-1B secretion, AlphaLISA, 16 h; stronger effect = lower value; actives 4.7% (n = 360,000); in the data active = activity change below about -50%; inconclusive = mostly about -30% to -49%
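THP-1 cells pretreated 1 hr with compounds (up to 57.5 uM final), then stimulated with LPS (250 ng/mL final) plus ATP (1.25 mM final); secreted IL-1B measured by AlphaLISA after 16 hr, decreased signal indicating inhibition.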
Active calls of the source: *; ? = inconclusive; . = no result given; ! = not confirmed by another sample; [ ] = remark or other dose. Only some compounds are listed: those with a hit (about 18% of all), similar ones and a draw of the others. Unless noted, calls come from the whole dose curve; as a rule, active = well fitted curve in the direction sought with a large enough effect; inconclusive = small, poorly fitted or top-dose-only effect, or another doubt; inactive = no such curve, though single readings can be large; an effect the other way counts as inactive or inconclusive. Unless noted, % is set by controls: 0 for no effect and ±100 for the full control effect.

SMILES | DT40 TDP1 CPT | TDP1 cell noCPT | RORg inh | LDHA inh | VP16 counter | IL1B secr inh
CC(NC(=O)CN1CSCC1=O)c1ccccc1Cl (stereo unspecified) | . | . | . | 8.1 | . | .
Cc1cc(C)c(S(=O)(=O)Nc2ccc(Cl)cn2)cc1Br | . | . | . | -0.4 | . | .
Cn1c(C(=O)Nc2ccc(C(N)=O)cc2)cc2ccccc21 | . | . | . | -9.4 | . | .
CC[C@H](C)Cc1cn([C@@H](CCCN=C(NC(=O)OC(C)(C)C)NC(=O)OC(C)(C)C)C(=O)NCCCCCCCCCCC(=O)N2CCN(C(=O)OC(C)(C)C)CC2)nn1 | 9.2µM* | 7.31µM* | . | -0.1 | . | -26.1
CCC(C)Sc1cc(-c2nc3ccc(Cl)cn3c2NC2CCCCC2)ccc1OC (stereo unspecified) | 16.4µM* | 14.6µM* | . | 4.6 | . | -73.8*!
Cn1cc(C(=O)NCCN2CCN(c3cccc(Cl)c3)CC2)c2c3ccccc3n(C)c2c1=O | 25.9µM* | 14.6µM* | -16.2% | -4.0 | 2.0% | 3.9
CCOC(=O)COc1cc(OCc2ccccc2)c2c(=O)cc(-c3ccccc3)oc2c1 | . | . | . | -10.5 | . | .
CCN1CCN(c2cc(C(C)C)nc3c(-c4ccccc4)c(C)nn23)CC1 | 11.6µM* | 20.6µM* | -21.6% | 0.6 | -11.2% | .
CCOc1ccc(C(CN2CCOCC2)C(C)=O)cc1OC (stereo unspecified) | 4.11µM* | 4.11µM* | . | 1.7 | . | -116.6*
Cc1c(NC(=O)C(C)OC(=O)COc2ccccc2)c(=O)n(-c2ccccc2)n1C (stereo unspecified) | 18.7% | -14.2% | 2.2% | -0.2 | 3.7% | 28.4
COC(=O)c1ccc(-c2ccc(/C=C(/C#N)c3nc4ccc(C)cc4[nH]3)o2)c(C)c1 | . | . | . | 0.8 | . | .
COc1cc(-c2coc3c(C(=O)NCc4ccccc4)cccc23)ccc1O | 18.4µM* | -76.5% | . | -6.0 | . | ?
COc1ccc(S(=O)(=O)N(C)C)cc1NCC(=O)Nc1cccc2ccccc12 | -19.9% | -21.2% | . | 4.2 | . | -2.1
CC1CCCN(c2nc3c(c(=O)n(C)c(=O)n3C)n2CCSc2nc3ccccc3o2)C1 (stereo unspecified) | 23.1µM* | 20.6µM* | -2.7% | -4.6 | 2.0% | 16.4
Cc1ccc(-c2nc(Cn3cccc(C(F)(F)F)c3=O)co2)cc1 | . | . | . | 1.9 | . | .
CCn1c(C)cc(C(=O)COC(=O)c2c(C)nn(Cc3ccc(C)cc3)c2Cl)c1C | . | . | . | -0.1 | . | .
CC(NC(=O)C1CCCCC1)c1ccncc1 (stereo unspecified) | . | . | . | 0.5 | . | .
Cc1cc(S(=O)(=O)[C@H]2CS(=O)(=O)C[C@@H]2N2CCN(c3ccc(F)cc3)CC2)ccc1F | . | . | . | -17.2 | . | .
CCNc1nc(NC(C)C)nc(Oc2ccc(OCCOc3ccc(C)cc3)nn2)n1 | 20.6µM* | ? | -3.8% | 2.7 | 0.9% | 16.5
Nc1ccc(C(=O)N/N=C/c2c[nH]c3ccccc23)cc1 | 5.7% | 2.0% | 7.9% | -6.9 | -6.4% | 1.8
C=C(C)COc1ccc(-c2nc(N)ncc2Oc2ccccc2OC)c(O)c1 | ? | ? | 16.7% | -3.7 | -11.3% | -61.6*
Cc1cc(N2CCN(C(=O)c3cccs3)CC2)c(F)cc1[N+](=O)[O-] | 10.3µM* | 5.17µM* | ? | 0.9 | ? | -5.2
Cc1cc(C(=O)NCCCN2CCN(c3cc(Cl)ccc3C)CC2)n(-c2ccccc2)n1 | 10.3µM* | ? | 31.3% | 0.4 | 1.3% | -8.7
CCC1=Nc2cc(C(=O)NCc3ccco3)ccc2Sc2ccccc21 | 3.26µM* | 4.61µM* | 18.8%[10 µM] | -2.0 | 2.5% | 72.6
COc1ccc(S(=O)(=O)NCCc2nnc3ccc(SCC(=O)Nc4cc(C)cc(C)c4)nn23)cc1 | 20.6µM* | ? | . | -2.6 | . | .
SMILES | DT40 TDP1 CPT | TDP1 cell noCPT | RORg inh | LDHA inh | VP16 counter | IL1B secr inh
CCOC(=O)Cn1nnnc1C(C(C)C)N(Cc1cc2c(C)cc(C)cc2[nH]c1=O)C1CCCC1 (stereo unspecified) | 23.1µM* | 20.6µM* | 27.7% | 0.3 | -8.0% | ?
CCOc1ccc(N2CC(O)=C(c3ccccc3)C2=N)cc1 | 3.5% | ? | -26.9% | -4.9 | -10.3% | -3.1
CCOC(=O)c1c(C)oc2ccc(O)c(CN3CCCCC3)c12 | ? | -29.0% | -3.4% | -2.6 | 4.2% | -69.4*
Cc1nc(N2CCN(C)CC2)c2c(C)c(C(=O)Nc3ccc(F)cc3)sc2n1 | ? | ? | 23.2% | -5.6 | 3.3% | -78.4*
CN(c1cccc(F)c1)S(=O)(=O)c1c(-c2ccc(F)cc2)csc1C(=O)NCc1ccco1 | . | . | . | 9.9 | . | .
CCN1C=C(Cc2ccc(OC)cc2)C2=C(C1)C(c1ccc(OC)cc1)C(C#N)=C(N)O2 (stereo unspecified) | ? | 16.4µM* | 17.6% | 6.7 | 0.8% | -59.9*
CCCCNC(=O)Cn1c(SCc2cccc(F)c2)nc2ccncc21 | ? | ? | . | -8.7 | . | .
COc1ccc(S(=O)(=O)N(C)C)cc1NCC(=O)Nc1ccc(Br)c(C)c1 | ? | 18.4µM* | 30.5% | 3.4 | -4.9% | 2.5
CC(C)NC(=O)c1ccc(-n2c(-c3ccccc3)cc3c2CCCC3)cc1 | ? | ? | . | -4.1 | . | .
CC(C)N(C(=S)Nc1cccc(C(F)(F)F)c1)C(C)c1ccccn1 (stereo unspecified) | -8.6% | ? | ? | -5.7 | 2.7%[10 µM] | -91.4*
O=C(C1CC1)N1N=C(c2ccccc2)CC1(O)C(F)(F)F (stereo unspecified) | -4.2% | 9.7% | -12.8% | -1.8 | -17.1% | 18.9
CCOc1ccc(NC(=O)CN(C)C(=O)c2ccccc2Cc2ccccc2)cc1OCC | 14.6µM* | 9.2µM* | . | 1.9 | . | 1.3
O=S(=O)(c1ccc(=S)[nH]n1)C1CCCCC1 | . | . | . | -8.1 | . | .
COc1ccc(C(=O)Oc2ccc3c(=O)c(-c4ccccc4)c(C)oc3c2)cc1 | . | . | . | -4.1 | . | .
Cc1cc(C)c2c(c1)C(=O)/C(=C/c1ccc(C(=O)O)cc1)CC2 | -16.0% | -15.1% | 23.1% | 1.4 | -6.3% | -13.2
O=C(OCC(=O)C12CC3CC(CC(C3)C1)C2)c1ccc([N+](=O)[O-])cc1Cl | . | . | . | 7.1 | . | .
CCOc1ccc(C(=O)Nc2cc(C)ccn2)cc1 | 7.31µM* | 23.1µM* | 8.91µM* | 2.6 | 10µM* | -8.8
O=S(=O)(c1ccc(F)c(F)c1)N1CCN(C23CC4CC(CC(C4)C2)C3)CC1 | . | . | . | 0.1 | . | .
Cc1ccc(OCCSc2nc(-c3ccccc3C)nc3cc(=O)[nH]n23)cc1Cl | 16.4µM* | 16.4µM* | . | -2.5 | . | .
CN(c1ncnc2c1c(-c1ccccc1)cn2-c1cccc(Cl)c1)C1CCCCC1 | -16.2% | -28.9% | . | -3.0 | . | .
CCCN1Cc2cccc(C(N)=O)c2C1=O | 8.2µM* | ? | 11.1% | -2.9 | -4.7% | 41.2
CCc1ccc(OC(=O)c2ccccc2C)c(Br)c1 | . | . | . | 1.0 | . | .
CC(C)C(=O)Nc1ccccc1Br | . | . | . | 3.3 | . | .
Fc1cccc(CNCCN2CCCC2)c1 | . | . | . | -2.3 | . | .
O=C(c1ccccc1Cl)N1c2ncnn2C2(CCCCC2)[C@@H]2CCCC[C@@H]21 | -29.0% | ? | . | -1.6 | . | .
CCOc1ccc(-c2nnc(SCC(=O)NCc3ccc(C)cc3)nc2-c2ccc(OCC)cc2)cc1 | ? | 13µM* | . | 2.4 | . | .
N#CCNC(=O)c1nn2c(C(F)(F)F)cc(-c3ccccc3)nc2c1Br | -0.1% | 18.1% | -14.4% | -4.6 | 3.0% | 13.3
CCOCc1c(C(=O)Nc2cc(OCC)c(N3CCOCC3)cc2OCC)oc2ccccc12 | ? | ? | -0.2% | -1.4 | -7.0% | 27.1

Screening data as filed in PubChem.
